# Bioassay records deposited in PubChem by several laboratories.
# PG9 Ab binder = PG9 antibody binding by small molecule; 0.43% of 360,000 active; AID 624416; inhibition, % at 6.7 µM; TR-FRET gp120-PG9 antibody binding; in the data active = inhibition above about 8.5%
# GAA850 FXN act = activators of GAA850 frataxin (FXN) promoter. HEK293 lucGAA850 FXN promoter luciferase reporter, 24 h; percent of 10 µM SAHA response. 0.56% of 360,000 active. activation, % at 6 µM;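 active = activation above the average of all compounds screened plus 3 SD, cutoff fixed separately per campaign, cut at about 7.5% in these data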;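 also: 0% = DMSO wells and 100% = 10 µM SAHA wells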
# SMARCA2 act = activators of SMARCA2 function; MG213 cells, MMTV-luciferase reporter, dexamethasone, overnight; activation, % at 9.1 µM; 1% of 370,000 active; in the data active = activation above about 7.8%;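 also: 0% = vehicle wells and 100% = reference activator wells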
# HSF1 inh = HSF1 inhibition | NIH3T3-HGL HSE-luciferase, MG132-induced, luminescence 8 h; active compounds read low | activity change, negative = inhibition, % at 7.5 µM (by protocol) | 0.77% of 300,000 active | AID 2098;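 active = more than half of replicate wells show activity change below -50%, luminescence cut by over half; inconclusive = some wells, but at most half, below -50%; inactive = no replicate well below -50%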;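 also: luciferase reports HSF-1 transcriptional activity via heat shock element; 0% = median of DMSO wells and -100% = zero luminescence signal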
# AI-2 QS mod = Vibrio harveyi AI-2 quorum sensing modulation. Vibrio harveyi JMH597 AI-2 luminescence/OD600 ratio, 9 h; active compounds read low; strain lacks LuxN and CqsS sensors; 0 = neutral-control median. activity change, % at 7.5 µM. AID 2094. 0.4% of 300,000 active; in the data active = activity change below about -75%, passing the limit was not always enough; inconclusive = no clear call, values can overlap the other calls;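 also: luminescence divided by OD600 gain over 9 h not by final OD600 alone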
# HSP90 refold inh = inhibitors of HSP90 luciferase refolding in rabbit reticulocyte lysate; luciferase refolding luminescence, 3 h; inhibition, % at 5.6 µM; 0.91% of 290,000 active; AID 1789;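 active = inhibition above the screen-wide mean plus 3 SD, computed separately per campaign, cut at about 16% in these data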;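 also: 0% = DMSO wells and 100% = 60 µM geldanamycin wells; inhibitors lower the luminescence because luciferase stays unfolded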
# HSP90 confirm = confirmation of HSP90 inhibitors; shares compounds with HSP90 refold inh; rabbit reticulocyte lysate, luciferase refolding luminescence, 3 h; inhibition, % at 5.9 µM; 64% of 2,300 active; AID 1846; in the data active = inhibition above about 18%;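 also: 0% = vehicle wells and 100% = reference inhibitor wells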
# luciferase ctr = blocks native firefly luciferase in HSP90 counter-screen; 48% of 2,300 active; shares compounds with HSP90 refold inh; purified native firefly luciferase, luminescence; inhibition, % at 5.9 µM;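 active = inhibition above the mean inhibition of all tested sample wells plus 3 SD, cut at about 10% in these data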;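 also: 0% = DMSO with luciferase and 100% = wells lacking luciferase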
# Target sequence (P08659 whole entry, looked up): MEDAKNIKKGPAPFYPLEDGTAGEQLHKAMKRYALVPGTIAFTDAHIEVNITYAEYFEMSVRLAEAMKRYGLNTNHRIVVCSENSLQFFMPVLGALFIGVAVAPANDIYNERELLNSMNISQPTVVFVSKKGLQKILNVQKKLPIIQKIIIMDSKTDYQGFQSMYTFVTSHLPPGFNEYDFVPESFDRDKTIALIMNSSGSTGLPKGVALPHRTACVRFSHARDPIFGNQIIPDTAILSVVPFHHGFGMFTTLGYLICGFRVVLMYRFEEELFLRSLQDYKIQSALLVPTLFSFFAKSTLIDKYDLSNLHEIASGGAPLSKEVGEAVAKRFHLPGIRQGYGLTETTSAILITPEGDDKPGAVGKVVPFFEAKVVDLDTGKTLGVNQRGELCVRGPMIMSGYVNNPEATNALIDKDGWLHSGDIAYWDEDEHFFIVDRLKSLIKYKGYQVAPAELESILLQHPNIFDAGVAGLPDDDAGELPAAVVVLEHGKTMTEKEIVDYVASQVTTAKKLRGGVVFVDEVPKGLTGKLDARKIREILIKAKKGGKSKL
# The depositor's hits bear a star; ? = inconclusive; nt = not tested or not shown. In the library only some 3.4% were active in any assay of this set; here they are far more common.
SMILES,PG9 Ab binder,GAA850 FXN act,SMARCA2 act,HSF1 inh,AI-2 QS mod,HSP90 refold inh,HSP90 confirm,luciferase ctr
CN(C)CCNC(=O)c1cc2c(s1)-c1ccc(Cl)cc1SC2,-1,0,-7,-39,12,-7,nt,nt
Nc1nonc1-n1nnc(C(=O)N/N=C/c2ccccc2F)c1-c1cccs1,-3,0,-3,-1,20,-1,nt,nt
COc1cc(C(=O)NCc2ccncc2)cc(OC)c1OC,-1,0,-1,nt,-1,1,nt,nt
CCOC(=O)Cn1cc(CN2C(C(=O)OC)CN(C3CC3)CCS2(=O)=O)nn1 (stereo not drawn),nt,nt,-5,nt,nt,nt,nt,nt
Cc1ccc(-c2nc(-c3ccncc3)no2)c(Cl)c1,0,1,0,19,17,28*,48*,47*
O=S1(=O)c2ccc(N3CCSCC3)cc2Oc2ccccc2CN1Cc1cn(Cc2ccc(F)cc2)nn1,nt,nt,7,nt,nt,nt,nt,nt
CC1CCN(C2=NC(=O)/C(=C/c3ccccc3F)S2)CC1,8,-9,-8,-68*,12,23*,35*,14*
O=C(Oc1ccc[nH]c1=O)c1cc([N+](=O)[O-])cc([N+](=O)[O-])c1,-1,-1,-1,-10,-2,13,5,2
Cc1ccc(Nc2nc(N)c3ccccc3n2)cc1C,0,1,1,3,14,26*,53*,37*
CC(=O)Oc1ccc2occ(C(=O)c3cccs3)c2c1,-2,2,2,26,38,-1,nt,nt
CCn1c(/C=C/c2ccccc2)nc2ccccc2c1=O,-2,2,-1,4,-4,0,nt,nt
O=C(Nc1ccccc1)Nc1nc2ncccn2c1-c1ccc(C(F)(F)F)cc1,nt,nt,-2,nt,nt,nt,nt,nt
O=C1/C(=C/Nc2ccc3c(c2)OCO3)CCc2ccccc21,-2,-3,2,-44,18,38*,86*,72*
Cc1cc(C)c(C#N)c(SCc2ccccc2C)n1,-1,2,-2,5,13,-3,nt,nt
OCCNC(=S)Nc1cc(Cl)cc(Cl)c1,2,0,0,-3,20,18*,-1,-1
COc1cccc(CN(C)C(=O)[C@H]2O[C@@H](n3cnc4c(=O)[nH]c(N)nc43)[C@H](O)[C@@H]2O)c1,-2,nt,-1,nt,nt,nt,nt,nt
CN(Cc1ccccc1)S(=O)(=O)c1ccc(Cl)c(C(=O)O)c1,0,1,0,-4,17,4,nt,nt
Cc1cc(C)cc(Nc2ccc(C(=O)O)cc2N)c1,-11,0,-1,1,20,23*,1,-18
Cc1noc(C)c1CSc1ncnc2sc3c(c12)CCC(C)C3 (stereo not drawn),nt,nt,nt,3,16,-1,nt,nt
O=C(NCC1COCCO1)C1CCN(S(=O)(=O)c2cccc3ccccc23)CC1 (stereo not drawn),nt,nt,-3,nt,nt,nt,nt,nt
CNC1=C(N(C(C)=O)c2ccc(Br)cc2)C(=O)c2ccccc2C1=O,-2,-9,-9,-33,30,63*,12,-7
CN(CCOC(=O)CCCc1ccccc1)C1CN(Cc2cn(Cc3ccccc3F)nn2)S(=O)(=O)C1 (stereo not drawn),nt,nt,-3,nt,nt,nt,nt,nt
Cc1cccc(/C(N)=N/OC(=O)c2ccc(Cl)cc2Cl)c1,0,-2,1,6,27,21*,37*,50*
O=C(O)c1ccc(Cn2cc(/C=C\[N+](=O)[O-])c3ccccc32)o1,-1,2,-2,0,16,43*,4,-5
COc1ccc(Cn2c(/C=C/c3ccccc3)nc3ccccc32)cc1,2,1,6,32,28,-2,nt,nt
SMILES,PG9 Ab binder,GAA850 FXN act,SMARCA2 act,HSF1 inh,AI-2 QS mod,HSP90 refold inh,HSP90 confirm,luciferase ctr
COc1cccc(/C=N/Nc2ncnc(N)c2[N+](=O)[O-])c1OC,nt,0,nt,2,6,27*,80*,62*
C/C(=N\Nc1ccc(C(=O)O)cc1)c1ccc(S(=O)(=O)NCc2ccco2)cc1,0,0,0,-17,39,48*,20*,9
CN(C)c1ccc(-c2nc3ccccc3n2C)cc1,-6,-2,0,3,4,28*,64*,53*
COc1ccccc1N1CCN(C(=S)Nc2cccc(C)c2)CC1,-3,-6,-1,?,-2,27*,29*,1
COc1ccc(NC(=O)NCCCN2CCN(c3ccc(F)cc3)CC2)cc1OC,nt,nt,-5,nt,nt,nt,nt,nt
O=C(NCCc1cccs1)Nc1ccc2nc([C@@H]3O[C@H](CO)[C@@H](O)[C@H]3O)[nH]c2c1,0,0,0,nt,nt,nt,nt,nt
Cc1c(C)c2ccc(OCC(=O)Nc3nccs3)cc2oc1=O,5,3,0,3,11,58*,73*,56*
Cc1ccc(C2(C)NC(=O)N(CC(=O)NCCC3=CCCCC3)C2=O)cc1 (stereo not drawn),0,1,0,-1,-74,-1,nt,nt
Cc1ccccc1/C=C1\CCCc2ccccc2C1=O,-3,2,4,14,14,-5,nt,nt
CC1(C)CC(=O)C=C(Nc2ccccc2NC(=O)c2ccc(F)cc2F)C1,nt,nt,-1,nt,nt,nt,nt,nt
COC(=O)[C@@H](c1ccccc1)N(C)S(=O)(=O)c1cccc(S(=O)(=O)N(C)[C@@H](C(=O)OC)c2ccccc2)c1,-3,-6,-3,1,5,22*,12,-8
COc1ccc(OCc2cc(C(=O)O)c(C)o2)cc1,nt,nt,nt,5,48,55*,63*,28*
Cc1cnc(C(=O)Nc2ccc3c(c2)CCC3)cn1,-1,5,3,27,29,17*,27*,18*
O=C(O)c1ccc(N=NN2CCCCCC2)cc1,1,5,1,-5,86,21*,42*,12*
O=C(c1cc(-c2ccc(Cl)cc2Cl)on1)N1CCOCC1,1,-1,1,11,14,30*,46*,43*
COC(=O)c1ccc2nc(-c3cccc(N)c3)cn2c1,0,-6,0,-3,7,36*,71*,54*
CN(C)CCCN(C(=O)CCSc1ccccc1)c1nc2cc3c(cc2s1)OCO3,0,0,-5,-14,9,57*,-3,-13
CC(C)CNc1cccc2c1S(=O)(=O)N[C@@H](C)CO2,-1,nt,-4,nt,nt,nt,nt,nt
Cc1noc(C)c1S(=O)(=O)N(C)C[C@@H]1OCc2cnnn2CCCC(=O)N([C@@H](C)CO)C[C@@H]1C,-3,nt,2,nt,nt,nt,nt,nt
